Data reported in PubChem BioAssay (NCI).
Compounds without any hit were thinned out: in the full panel of roughly 79,000, 15% have a hit. Active and inactive are the calls of the source. Cut-off read from the data, not from the text of the source: active = growth inhibition above about 70%; inactive = the rest.

How the values were obtained:
[1] = NCI Yeast Anticancer Drug Screen. Data for the mec2-1 strain (AID 157); conditions: S. cerevisiae mec2-1 strain, hits give high values
How it was run: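 Mutant yeast (mec2-1) grown with compound; growth inhibition relative to vehicle control reported.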

[2] = NCI Yeast Anticancer Drug Screen. Data for the rad14 strain (AID 159);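 note: 0% = growth of vehicle-treated control cultures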; conditions: S. cerevisiae rad14 strain growth inhibition, hits give high values
How it was run: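 Screen for anticancer potential: a yeast strain altered in DNA damage repair is grown with compound, and reduced growth is quantified against vehicle controls.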

[3] = NCI Yeast Anticancer Drug Screen. Data for the sgs1 mgt1 strain (AID 161);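 note: 0% = growth of cultures given vehicle only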; conditions: S. cerevisiae sgs1 mgt1 strain, hits give high values
How it was run: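 Percent growth inhibition was derived by comparing compound-exposed mutant yeast with vehicle-exposed cultures. The strain carries alterations in DNA damage repair.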

[4] = NCI Yeast Anticancer Drug Screen. Data for the CLN2oe strain (AID 163);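 note: 0% = growth of vehicle-only control cultures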; conditions: S. cerevisiae CLN2oe strain, hits give high values
How it was run: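 Compounds are applied to yeast harbouring a defined cell-cycle control change; reduced growth compared with vehicle-treated controls gives the value.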

[5] = NCI Yeast Anticancer Drug Screen. Data for the cln2 rad14 strain (AID 165);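 note: 0% = growth equal to vehicle treated cultures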; conditions: S. cerevisiae cln2 rad14 strain, hits give high values
How it was run: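 Readout is yeast growth inhibition versus vehicle-treated controls, using a strain with cln2 and rad14 alterations exposed to compound.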

[6] = NCI Yeast Anticancer Drug Screen. Data for the bub3 strain (AID 167); conditions: S. cerevisiae bub3 mutant strain, hits give high values
How it was run: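 Screening used yeast with an engineered genetic alteration affecting cell cycle control. Compound-exposed cultures were compared with vehicle cultures, and reduced growth was taken as inhibition.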

[7] = NCI Yeast Anticancer Drug Screen. Data for the wt2 strain (AID 169);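 note: 0% = growth of vehicle-treated yeast cultures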; conditions: S. cerevisiae wt2 strain growth inhibition, hits give high values
How it was run: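 Against vehicle-treated controls, the growth of yeast exposed to each compound was compared, and the inhibition was recorded.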

[8] = NCI Yeast Anticancer Drug Screen. Data for the mlh1 strain (AID 171);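 note: 0% = growth of vehicle-treated control cultures of the same strain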; conditions: S. cerevisiae mlh1 strain growth inhibition, hits give high values
How it was run: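 Measured: yeast growth. Reference: vehicle-treated controls. Organism: strain with a defined alteration affecting DNA damage repair or cell cycle control, treated with compound.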

[9] = NCI Yeast Anticancer Drug Screen. Data for the sgs1 strain (AID 173);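 note: 0% = growth of vehicle-only control cultures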; conditions: S. cerevisiae sgs1 mutant, hits give high values
How it was run: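 Each compound was added to cultures of the altered yeast strain. Growth was recorded, and inhibition was derived by comparison with vehicle controls.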

[10] = NCI Yeast Anticancer Drug Screen. Data for the mlh1 rad18 strain (AID 175); conditions: S. cerevisiae mlh1 rad18 strain growth inhibition, hits give high values
How it was run: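 Genetically defined yeast (DNA repair-deficient) exposed to compounds; growth inhibition determined relative to vehicle.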

[11] = NCI Yeast Anticancer Drug Screen. Data for the rad18 strain (AID 177); conditions: S. cerevisiae rad18 mutant growth inhibition, hits give high values
How it was run: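 Vehicle-treated cultures served as the baseline for scoring compound-induced growth inhibition in DNA-repair-mutant yeast.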

[12] = NCI Yeast Anticancer Drug Screen. Data for the rad52 strain (AID 147);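 note: 0% = growth of vehicle-treated control cultures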; conditions: S. cerevisiae rad52 mutant growth inhibition, hits give high values
How it was run: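 The repair-mutant yeast strain was incubated with compounds, then growth was read and inhibition derived relative to vehicle.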

[13] = NCI Yeast Anticancer Drug Screen. Data for the wt1 strain (AID 149);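 note: 0% = growth of vehicle-treated wt1 cultures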; conditions: S. cerevisiae wt1 strain (SPY 50644) growth inhibition, hits give high values
How it was run: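 Using yeast strain wt1, compound-induced growth inhibition was determined against vehicle-treated cultures.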

[14] = NCI Yeast Anticancer Drug Screen. Data for the rad50EPP+ strain (AID 151);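 note: 0% = growth of vehicle-treated control cultures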; conditions: S. cerevisiae rad50 mutant strain, hits give high values
How it was run: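 Vehicle-normalised growth inhibition; rad50EPP+ yeast strain, altered in DNA damage repair, compound-treated.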

[15] = NCI Yeast Anticancer Drug Screen. Data for the mgt1 strain (AID 153); conditions: S. cerevisiae mgt1 mutant growth inhibition, hits give high values
How it was run: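 Vehicle-normalized growth inhibition is determined in mgt1 yeast, a strain selected for a defined alteration in DNA repair or cell cycle control.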

[16] = NCI Yeast Anticancer Drug Screen. Data for the rad50 strain (AID 155);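 note: 0% = growth of vehicle-only cultures of the same strain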; conditions: S. cerevisiae rad50 strain growth inhibition, hits give high values
How it was run: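 Relative growth inhibition (compound vs vehicle) was measured in yeast with a defined repair-gene alteration.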

[17] = at 5.0 µM (retest, dose inferred, filed as 0.5)
[18] = at 50.0 µM (retest, dose inferred, filed as 5.0)

Measured: growth inhibition

O=[N+]([O-])c1cc(F)c(F)cc1Sc1cc(F)c(F)cc1[N+](=O)[O-]
inactive: [1]; [17] -2% | [2]; at 1.2 µM 1% | [2]; at 3.7 µM 17% | [3]; [17] 64% | [4]; at 1.2 µM -2% | [4]; at 3.7 µM 1% | [5]; [17] 27% | [6]; at 1.2 µM -3% | [6]; at 3.7 µM 5% | [6]; [17] 49% | [7]; at 1.2 µM 0% | [7]; at 3.7 µM 12% | [8]; at 1.2 µM 0% | [8]; at 3.7 µM 7% | [9]; at 1.2 µM 6% | [9]; at 3.7 µM 32% | [11]; at 1.2 µM 38% | [11]; at 3.7 µM 69%
active: [1]; at 11.0 µM 83% | [1]; at 33.0 µM 99% | [1]; [18] 98% | [1]; at 50.0 µM 98.5% | [1]; at 100.0 µM 98% | [2]; at 11.0 µM 83% | [2]; at 33.0 µM 98% | [2]; at 100.0 µM 97% | [3]; [18] 98% | [3]; at 50.0 µM 98.3% | [4]; at 11.0 µM 75% | [4]; at 33.0 µM 99% | [4]; at 100.0 µM 95% | [5]; [18] 97% | [5]; at 50.0 µM 96.8% | [6]; at 11.0 µM 76% | [6]; at 33.0 µM 98% | [6]; [18] 97% | [6]; at 50.0 µM 98.5% | [6]; at 100.0 µM 98% | [7]; at 11.0 µM 91% | [7]; at 33.0 µM 99% | [7]; at 100.0 µM 96% | [8]; at 11.0 µM 90% | [8]; at 33.0 µM 99% | [8]; at 100.0 µM 97% | [9]; at 11.0 µM 92% | [9]; at 33.0 µM 99% | [9]; at 100.0 µM 97% | [10]; [17] 82% | [10]; [18] 97% | [10]; at 50.0 µM 98.6% | [11]; at 11.0 µM 94% | [11]; at 33.0 µM 98% | [11]; at 100.0 µM 97%

COc1cc(CSc2ccc(O)cc2)cc(O)c1O
active: [3]; at 50.0 µM 74.7% | [10]; at 50.0 µM 73.5%
inactive: [12]; at 1.2 µM 2% | [12]; at 3.7 µM 3% | [12]; at 11.0 µM 5% | [12]; at 33.0 µM 7% | [12]; at 100.0 µM 8% | [13]; at 1.2 µM 0% | [13]; at 3.7 µM 0% | [13]; at 11.0 µM 1% | [13]; at 33.0 µM -2% | [13]; at 100.0 µM -1% | [14]; at 1.2 µM -3% | [14]; at 3.7 µM -4% | [14]; at 11.0 µM -6% | [14]; at 33.0 µM -6% | [14]; at 100.0 µM 0% | [15]; at 1.2 µM 1% | [15]; at 3.7 µM -3% | [15]; at 11.0 µM 1% | [15]; at 33.0 µM 0% | [15]; at 100.0 µM 2% | [16]; at 1.2 µM 3% | [16]; at 3.7 µM 6% | [16]; [17] 5% | [16]; at 11.0 µM -2% | [16]; at 33.0 µM 6% | [16]; [18] 42% | [16]; at 50.0 µM 60.8% | [16]; at 100.0 µM 6% | [1]; at 1.2 µM 4% | [1]; at 3.7 µM -1% | [1]; [17] -14% | [1]; at 11.0 µM -1% | [1]; at 33.0 µM -4% | [1]; [18] -6% | [1]; at 50.0 µM 54.1% | [1]; at 100.0 µM 0% | [2]; at 1.2 µM 1% | [2]; at 3.7 µM 2% | [2]; at 11.0 µM 5% | [2]; at 33.0 µM 0% | [2]; at 100.0 µM 1% | [3]; [17] -3% | [3]; [18] 30% | [4]; at 1.2 µM 6% | [4]; at 3.7 µM 8% | [4]; at 11.0 µM 10% | [4]; at 33.0 µM 12% | [4]; at 100.0 µM 17% | [5]; [17] 18% | [5]; [18] 14% | [5]; at 50.0 µM 36% | [6]; at 1.2 µM 6% | [6]; at 3.7 µM 10% | [6]; [17] -7% | [6]; at 11.0 µM 11% | [6]; at 33.0 µM 9% | [6]; [18] 14% | [6]; at 50.0 µM 61.2% | [6]; at 100.0 µM 6% | [7]; at 1.2 µM 1% | [7]; at 3.7 µM 1% | [7]; at 11.0 µM 0% | [7]; at 33.0 µM -1% | [7]; at 100.0 µM 1% | [8]; at 1.2 µM 4% | [8]; at 3.7 µM 0% | [8]; at 11.0 µM 3% | [8]; at 33.0 µM 2% | [8]; at 100.0 µM 3% | [9]; at 1.2 µM -1% | [9]; at 3.7 µM -2% | [9]; at 11.0 µM -1% | [9]; at 33.0 µM -1% | [9]; at 100.0 µM 2% | [10]; [17] 13% | [10]; [18] -1% | [11]; at 1.2 µM -2% | [11]; at 3.7 µM 1% | [11]; at 11.0 µM 2% | [11]; at 33.0 µM -10% | [11]; at 100.0 µM 10%

Cc1nc(-c2cc3cc([N+](=O)[O-])ccc3oc2=O)cs1
inactive: [12]; at 1.2 µM 13% | [12]; at 3.7 µM 39% | [12]; at 11.0 µM 47% | [12]; at 33.0 µM 65% | [13]; at 1.2 µM -5% | [13]; at 3.7 µM 5% | [13]; at 11.0 µM 11% | [13]; at 33.0 µM 25% | [14]; at 1.2 µM -7% | [14]; at 3.7 µM 26% | [14]; at 11.0 µM 57% | [15]; at 1.2 µM -1% | [15]; at 3.7 µM 6% | [15]; at 11.0 µM 5% | [15]; at 33.0 µM 25% | [16]; at 1.2 µM 20% | [16]; at 3.7 µM 17% | [16]; [17] 17% | [16]; at 11.0 µM 23% | [16]; at 33.0 µM 42% | [1]; at 1.2 µM -15% | [1]; at 3.7 µM -3% | [1]; [17] 18% | [1]; at 11.0 µM 3% | [1]; at 33.0 µM 16% | [2]; at 1.2 µM -1% | [2]; at 3.7 µM 6% | [2]; at 11.0 µM 13% | [2]; at 33.0 µM 25% | [3]; [17] 13% | [3]; [18] 46% | [4]; at 1.2 µM -22% | [4]; at 3.7 µM 3% | [4]; at 11.0 µM 8% | [4]; at 33.0 µM 20% | [5]; [17] 2% | [5]; [18] 13% | [5]; at 50.0 µM 59.4% | [6]; at 1.2 µM -15% | [6]; at 3.7 µM -2% | [6]; [17] -15% | [6]; at 11.0 µM -1% | [6]; at 33.0 µM 3% | [6]; [18] 60% | [7]; at 1.2 µM -42% | [7]; at 3.7 µM -24% | [7]; at 11.0 µM -11% | [7]; at 33.0 µM 28% | [8]; at 1.2 µM -2% | [8]; at 3.7 µM -12% | [8]; at 11.0 µM 10% | [8]; at 33.0 µM 34% | [9]; at 1.2 µM 5% | [9]; at 3.7 µM 31% | [9]; at 11.0 µM 42% | [9]; at 33.0 µM 62% | [10]; [17] 16% | [10]; at 50.0 µM 14.9% | [11]; at 1.2 µM 1% | [11]; at 3.7 µM 2% | [11]; at 11.0 µM 7% | [11]; at 33.0 µM 34%
active: [12]; at 100.0 µM 97% | [13]; at 100.0 µM 92% | [14]; at 33.0 µM 81% | [14]; at 100.0 µM 99% | [15]; at 100.0 µM 89% | [16]; [18] 84% | [16]; at 50.0 µM 89.9% | [16]; at 100.0 µM 94% | [1]; [18] 100% | [1]; at 50.0 µM 94.2% | [1]; at 100.0 µM 94% | [2]; at 100.0 µM 96% | [3]; at 50.0 µM 89.3% | [4]; at 100.0 µM 81% | [6]; at 50.0 µM 89.4% | [6]; at 100.0 µM 92% | [7]; at 100.0 µM 99% | [8]; at 100.0 µM 98% | [9]; at 100.0 µM 99% | [10]; [18] 91% | [11]; at 100.0 µM 94%
